uPA surface inh = qHTS for Inhibitors of Cell Surface uPA Generation; Potency, µM (titrated, usually from 38.3 µM), usual class: inhibitors; 330,000 tested, 0.31% active; cell surface uPA generation assay, qHTS; active means well fitted inhibition curve with a large enough effect; inconclusive means small, poorly fitted or top-dose-only effect; inactive means no such curve, though single readings can be large or run the other way; tested in mouse RAW 264.7 cells; further: nearly all actives have a fitted effect of over 55% in size
ATXN viability = Viability Counterscreen for Primary qHTS for Inhibitors of ATXN expression | S2 cells (HEK-293 line with an ATXN2-luciferase reporter) viability, CellTiter-Fluor protease fluorescence, 24 h | Potency, µM (highest dose often 56.7 µM), hits mostly cytotoxic | 400,000 tested, 0.49% active | AID 651635, 2014; further: nearly all actives have a fitted effect of over 40% in size
HepG2 tox-1 = qHTS for Inhibitors of TGF-b: Cytotox Counterscreen; HepG2 CAGA-GFP viability, ATP luminescence, 18 h; Potency, µM (doses to about 46.1 µM), usual class: cytotoxic; 410,000 tested, 0.76% active; AID 588856, 2011
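CellTiter-Glo luminescence gave cytotoxicity after 18 hours at 37 degrees C. The cells were HepG2 CAGA-GFP in 1% FBS DMEM, stimulated with 500 pg/mL TGF-beta after compound addition. %Activity was normalised to no-cell wells (complete cell-killing) and DMSO (no toxicity), and curves were fitted and classified.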
Giardia killer = Small Molecules that selectively kill Giardia lamblia: qHTS; 340,000 tested, 0.15% active; activity change, % at 7.66 µM, hits read low; AID 540267, 2011; Giardia lamblia trophozoite viability; in the data active means activity change below about -80%; inconclusive means between about -30% and that limit;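 further: parasites exposed to compound for two days anaerobically before the ATP read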
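Giardia trophozoites, 100 cells per well, were exposed to compounds for 48 hrs at 37 deg C under anaerobic conditions; viability was then read as ATP content by bioluminescence after 15-30 min at room temperature.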
TGFb SMAD3 inh = qHTS for Inhibitors of TGF-b; HepG2 CAGA-GFP TGF-b/SMAD3 reporter, GFP fluorescence, 18 h; TGF-beta stimulated, 500 pg/mL final; Potency, µM (series often up to 46.1 µM), most hits filed as inhibitors; 410,000 tested, 1.2% active; AID 588855, 2011; further: nearly all actives have a fitted effect of over 65% in size
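HEPG2 CAGA-GFP cells (1000/well, DMEM with 1% FBS) were pre-incubated 2 h at 37 degrees C, given compound by pin tool, then stimulated with TGF-beta at 500 pg/mL final for 18 h before per-cell GFP fluorescence imaging.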
ATXN2 expr inh = Primary qHTS for Inhibitors of ATXN expression; HEK-293 ATXN2-luciferase reporter, luminescence, 24 h; Potency, µM (top dose mostly 57 µM), actives largely listed as inhibitors; 360,000 tested, 0.72% active; further: nearly all actives have a fitted effect of over 55% in size
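qHTS (up to 57 uM final) was run with 24 h compound exposure of reporter cells at 37 °C. Each well was multiplexed: SteadyGlo luminescence measured ATXN2-luciferase expression after a fluorogenic Gly-Phe-AFC viability readout (25 uM final).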
TGFb confirm = qHTS for Inhibitors of TGF-b: Confirmation of Cherry Picks. Potency, µM (titrated, usually from 46.1 µM), actives largely listed as inhibitors. AID 720534, 2013. 1,600 tested, 63% active. HepG2 CAGA-GFP TGF-b reporter, GFP fluorescence, 18 h; cells stimulated with TGF-beta, 500 pg/mL. shares compounds with TGFb SMAD3 inh; further: nearly all actives have a fitted effect of over 65% in size
HepG2 tox-2 = qHTS for Inhibitors of TGF-b: Cytotox Counterscreen for Cherry Picks | shares compounds with TGFb SMAD3 inh | HepG2 CAGA-GFP viability, ATP luminescence, 18 h; cells stimulated with TGF-beta, 500 pg/mL | Potency, µM (highest dose often 46.1 µM), most hits filed as inhibitors | 1,600 tested, 27% active | AID 720535, 2013; further: nearly all actives have a fitted effect of over 70% in size
CCL64 TGFb inh = qHTS for Inhibitors of TGF-b: CCL64 Cells Orthogonal Assay for Cherry Picks. shares compounds with TGFb SMAD3 inh. CCL64 CAGA-GFP reporter, TGF-b stimulated, GFP fluorescence, 18 h. Potency, µM (series often up to 46.1 µM), usual class: inhibitors. 1,600 tested, 41% active. AID 720536, 2013; further: nearly all actives have a fitted effect of over 65% in size
TGFb COP inh = qHTS for Inhibitors of TGF-b: Hit Validation in HepG2 Cells using COP promoter; shares compounds with TGFb SMAD3 inh; HepG2 COP-GFP TGF-b reporter, GFP fluorescence, 18 h; cells stimulated by added recombinant TGF-beta; Potency, µM (highest dose often 46.1 µM), most hits filed as inhibitors; 1,600 tested, 3% active; AID 720537, 2013; further: nearly all actives have a fitted effect of over 70% in size
Of the large screens only hits and unclear results are named; the others gave an inactive call (follow-up assays come after a bar, where shown); ! = a repeat was not active. Hits are enriched below; roughly 2.6% of the tested compounds scored in any of these assays. Unless noted, the call rests on the fitted dose curve; in most records, active means well fitted curve in the direction sought with a large enough effect; inconclusive means small, poorly fitted or top-dose-only effect, or another doubt; inactive means no such curve, though single readings can be large; an effect the other way counts as inactive or inconclusive.

Cc1cc(C)c2nc(N(Cc3cccnc3)C(=O)Cc3ccccc3)sc2c1	none (no result: uPA surface inh, ATXN viability, Giardia killer, ATXN2 expr inh)
CC(=O)c1cn(CC(=O)Nc2c(C)cccc2C)c2ccccc12	TGFb SMAD3 inh inconclusive | TGFb confirm inconclusive | HepG2 tox-2 inactive | CCL64 TGFb inh inactive | TGFb COP inh inactive
O=C1Cc2c([nH]c3ccc([N+](=O)[O-])cc23)-c2ccccc2N1	ATXN viability inconclusive, TGFb SMAD3 inh 0.5µM, ATXN2 expr inh inconclusive | TGFb confirm 0.16µM | HepG2 tox-2 0.29µM | CCL64 TGFb inh 1.3µM | TGFb COP inh inactive
CN(C)CCCn1c(=S)[nH]c2ccccc2c1=O	none
CC(=O)OC(C)(C)/C=C/C(=O)[C@](C)(O)C1[C@H](O)C[C@@]2(C)C3CC=C4C(C=C(O[C@@H]5O[C@H](CO)[C@@H](O)[C@H](O)[C@H]5O)C(=O)C4(C)C)[C@]3(C)C(=O)C[C@]12C (stereo partly drawn)	uPA surface inh inconclusive, ATXN viability inconclusive, TGFb SMAD3 inh 5µM | TGFb confirm 5.2µM | HepG2 tox-2 inconclusive | CCL64 TGFb inh 3.3µM | TGFb COP inh inactive
O=C1CCc2cc(S(=O)(=O)NCCC(=O)NC3CCCCC3)ccc2N1	none
COc1ccc(C)c2sc(N(CCCN(C)C)C(=O)c3ccc(S(=O)(=O)N4CCc5ccccc5C4)cc3)nc12	HepG2 tox-1 7.1µM, TGFb SMAD3 inh 5µM, ATXN2 expr inh 28µM (no result: ATXN viability) | TGFb confirm 4.6µM | HepG2 tox-2 5.2µM | CCL64 TGFb inh 5.2µM | TGFb COP inh inconclusive
O=C1OCCN1C(=O)[C@H]1[C@H](c2ccc([N+](=O)[O-])cc2)C(c2cccc(Cl)c2)=NN1c1ccccc1	ATXN viability inconclusive, TGFb SMAD3 inh inconclusive | TGFb confirm inactive | HepG2 tox-2 inactive | CCL64 TGFb inh inactive | TGFb COP inh inactive
CCOc1ccc(-c2nc(-c3ccccc3)c(-c3ccccc3)[nH]2)cc1OCC	none (no result: uPA surface inh, Giardia killer)
COc1ccc(NC(=O)CNC(c2ccccc2)c2ccccc2)cc1Cl	TGFb SMAD3 inh 11µM | TGFb confirm inconclusive | HepG2 tox-2 inactive | CCL64 TGFb inh inconclusive | TGFb COP inh inactive
CCn1c(=O)c(C(=O)Nc2nc3ccccc3[nH]2)c(O)c2ccccc21	TGFb SMAD3 inh 2µM | TGFb confirm inactive | HepG2 tox-2 inconclusive | CCL64 TGFb inh inconclusive | TGFb COP inh inactive
CN(Cc1cccc(F)c1)C(=O)c1cccc(S(=O)(=O)N2CCN(Cc3ccccc3)CC2)c1	none
CCN1CCN(Cc2ccc(NC(=O)c3cc(NC(=O)c4nccnc4N)cc(OC)c3)cc2C(F)(F)F)CC1	ATXN viability inconclusive, TGFb SMAD3 inh inconclusive, ATXN2 expr inh inconclusive
COCC(=O)Nc1cc(C(=O)N2CC3(C)CC2CC(C)(C)C3)c2c(c1)nc(-c1ccncc1)n2C (stereo not drawn)	none (no result: uPA surface inh, HepG2 tox-1, Giardia killer, TGFb SMAD3 inh, ATXN2 expr inh)
Cc1ccc(C)c(S(=O)(=O)Nc2ccccc2C(=O)Nc2cc(C)on2)c1	TGFb SMAD3 inh 7.9µM, ATXN2 expr inh inconclusive | TGFb confirm inconclusive | HepG2 tox-2 inconclusive | CCL64 TGFb inh inconclusive | TGFb COP inh inactive
CCn1c(CC(=O)Nc2ccccc2F)nnc1SCC(=O)Nc1nncs1	none (no result: uPA surface inh)
CC(C)C[C@@H](CN1CCC[C@@H]1CN1C(=S)NC[C@@H]1Cc1ccccc1)N1C[C@H](Cc2ccc(O)cc2)N(CCc2ccccc2)C1=S	ATXN viability inconclusive, TGFb SMAD3 inh inconclusive (no result: uPA surface inh, Giardia killer)
CCOc1ccc(NC(=O)c2cnccn2)cc1	Giardia killer inconclusive, ATXN2 expr inh inconclusive
CN(Cc1cccc(Cl)c1Cl)C(=O)c1cccc(S(=O)(=O)N2CCN(Cc3ccccc3)CC2)c1	uPA surface inh inconclusive, ATXN viability inconclusive, TGFb SMAD3 inh 8.9µM | TGFb confirm 10µM | HepG2 tox-2 inconclusive | CCL64 TGFb inh inconclusive | TGFb COP inh inactive
Cc1cn([C@H]2C[C@H](O)[C@@H](CCC(=O)NCc3ccco3)O2)c(=O)[nH]c1=O	TGFb SMAD3 inh inconclusive
CC(=O)Nc1ncnc2c1c(-c1ccc(Cl)cc1)nn2C(C)(C)C	ATXN viability inconclusive, TGFb SMAD3 inh 3.5µM, ATXN2 expr inh inconclusive | TGFb confirm 2.6µM | HepG2 tox-2 inconclusive | CCL64 TGFb inh inconclusive | TGFb COP inh inconclusive
COc1ccc(C(=O)NCCN(C)C)c2nc3ccccc3cc12	ATXN viability inconclusive, TGFb SMAD3 inh 7.1µM, ATXN2 expr inh 3.4µM | TGFb confirm 10µM | HepG2 tox-2 4.6µM | CCL64 TGFb inh inconclusive | TGFb COP inh inactive
Nc1nc2ccccc2cc1-c1cccs1	uPA surface inh inconclusive
O=C(CSc1nc2ccccc2[nH]1)Nc1ccccc1F	none
COc1ccccc1NS(=O)(=O)c1cc(C(=O)NC2CC(C)(C)NC(C)(C)C2)ccc1Cl	none
COc1ccc(-c2nc(CCNC(=O)c3cc(OC)c(OC)c(OC)c3)cs2)cc1	TGFb SMAD3 inh inconclusive (no result: uPA surface inh, ATXN viability, Giardia killer, ATXN2 expr inh)

Bioassay records as filed in PubChem.
